Compound activity from PubChem BioAssay.
p97 inhibitor – inhibitors of human p97 ATPase, primary screen, biochemical. Transitional endoplasmic reticulum ATPase (Homo sapiens), P55072. recombinant p97 ATPase, Kinase-Glo ATP luminescence, 3 h. inhibition, % at 8 µM. 0.42% of 220,000 active; in the data active = inhibition above about 15%
Lmaj promast – Leishmania major promastigote growth inhibition, primary screen | Leishmania major promastigotes, resazurin fluorescence viability | inhibition, % at 10 µM | 9% of 200,000 active | AID 1063, 2008; in the data active = inhibition above about 50%;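 note: promastigotes grown with compound for 44 hours at 28 °C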
bCat KO growth – primary screen for growth suppressors in beta-catenin knockout HCT116 cells (colon tumor, human) | HCT116 beta-catenin knockout viability, CellTiter-Glo, 60 h; active compounds read low | viability, % at 10 µM | 1.5% of 140,000 active | AID 818, 2007;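 active = viability at or under a set limit, the compound median less 4 SD, cut at about 6% in these data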
HCT116 PTEN-null – growth suppression of PTEN-null HCT116, primary screen, cell-based, CellTiter-Glo. HCT116 PTEN-null viability, 60 h; active compounds read low. viability, % at 10 µM. 1.2% of 140,000 active. AID 827, 2007;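 active = viability at or below a set limit, 4 SD under the median of all tested compounds, cut at about 3.7% in these data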;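 note: PTEN knockout HCT116 line with beta catenin targeted HCT116 as companion control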
Insulin prom inh – inhibitors of insulin promoter-driven GFP, primary screen, imaging, TRM-6 cells (human fetal islet line), eGFP reporter, cell count. reporter expression induced with tamoxifen. inhibition, % at 2 µM. 0.9% of 130,000 active;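 active = inhibition above the mean plus 3 SD, with well images judged a real hit on visual review, cut at about 60% in these data, passing the limit was not always enough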
ROMK mod – ROMK potassium channel modulators, primary screen, cell-based, thallium flux, MLSMR library | 2% of 130,000 active | ATP-sensitive inward rectifier potassium channel 1 (Homo sapiens), P48048 | Tet-inducible ROMK, thallium flux fluorescence; actives lie on both sides | B-score at 10 µM;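 active = signal ratio slope over the read window, or its plate-corrected B-score, at least 3 SD from the plate mean, either direction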;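 note: B-score of the F/F0 ratio slope over 7 to 12 s after thallium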
Target sequence (P48048 whole entry, looked up): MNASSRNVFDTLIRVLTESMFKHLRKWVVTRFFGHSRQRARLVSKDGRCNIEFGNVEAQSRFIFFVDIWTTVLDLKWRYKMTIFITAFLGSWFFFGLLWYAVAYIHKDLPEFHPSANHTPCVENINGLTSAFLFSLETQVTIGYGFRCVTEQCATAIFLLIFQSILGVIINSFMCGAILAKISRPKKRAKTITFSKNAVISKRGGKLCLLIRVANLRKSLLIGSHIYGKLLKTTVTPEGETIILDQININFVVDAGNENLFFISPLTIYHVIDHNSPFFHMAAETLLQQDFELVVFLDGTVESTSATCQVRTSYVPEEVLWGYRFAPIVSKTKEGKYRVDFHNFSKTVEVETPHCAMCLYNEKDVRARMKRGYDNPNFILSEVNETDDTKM
A number is an active result; – = inactive; · = no result given; ! = not active in a repeat. Only some compounds are listed: those with a hit (about 10% of all), similar ones and a draw of the others.

SMILES | p97 inhibitor | Lmaj promast | bCat KO growth | HCT116 PTEN-null | Insulin prom inh | ROMK mod
COc1cc(/C=C/C(=O)OCC(=O)N2CCc3ccccc3C2)ccc1O | – | 76 | – | – | – | ·
N#Cc1c(Nc2ccccc2)sc(C(=O)c2ccc(F)cc2)c1N | – | 66 | – | – | – | ·
CCC(=O)NC(c1ccc(OC)c(OC)c1)c1cc(Cl)c2cccnc2c1O (centres undefined) | – | 90 | · | · | · | –
CCN(CC)c1ccc(/C=N/Nc2nc(C)cc(=O)[nH]2)c(O)c1 | – | 99 | – | – | 85 | –
CCOC(=O)[C@H](CCc1ccccc1)N[C@@H](C)C(=O)N1CCC[C@H]1C(=O)O | – | – | – | – | 67 | ·
O=C(CSc1nnc(-c2ccccc2)c(-c2ccccc2)n1)N1CCc2ccccc21 | – | 57 | – | – | – | ·
COC(=O)c1ccc(C)c(-n2c(C)cc(C=O)c2C)c1 | – | – | – | – | – | –
Cc1ccc(Cn2cccc(NC(=O)NC3CCCCC3)c2=O)cc1 | – | 86 | – | – | – | ·
CCOC(=O)C1CCCN(C(=O)c2cnn3c(C(F)(F)F)cc(-c4ccccc4)nc23)C1 (centres undefined) | – | 52 | – | – | – | ·
CCOC(=O)c1[nH]c(C)c(C(=O)OCC(=O)N2CC(=O)Nc3ccccc32)c1C | – | – | – | – | · | ·
CC(=O)CSc1ccc(C(=O)O)cn1 | – | – | – | – | – | –
Cc1ccc(C)c(-n2c(SCC(=O)NC(C(=O)O)C(C)C)nnc2-c2cccc(Cl)c2)c1 (centres undefined) | – | – | · | · | – | –
CC(C)CCN(C(=S)Nc1cccc(F)c1)C1CCN(C(C)C)CC1 | – | – | · | · | · | –
C=CCn1c(COc2ccccc2)nnc1SC(C)C(=O)N/N=C/c1cc(Cl)ccc1O (centres undefined) | – | 98 | – | – | – | –
Cc1sc2ccccc2[n+]1CCC(C)S(=O)(=O)[O-] (centres undefined) | – | – | – | – | – | ·
CCOc1ccc2nc(NC(=O)CSc3nc4c(c(=O)n(C)c(=O)n4C)n3C(C)C)sc2c1 | – | – | – | – | – | ·
O=C(NCc1ccco1)c1cnc2ccccn2c1=O | – | – | – | – | · | ·
CC(C)c1ccc(C(N)=S)cc1 | – | – | · | · | – | –
CCOC(=O)/C=C(\C)Sc1cc(=O)oc2ccccc12 | – | – | – | – | – | ·
Cc1[nH]c(=O)[nH]c(=O)c1S(=O)(=O)N1CCCC(C(=O)NCCC2=CCCCC2)C1 (centres undefined) | – | – | · | · | – | –
Brc1ccccc1OCCCCCN1CCCC1 | – | 97.5 | – | – | – | ·
COc1cc(/C=N/Nc2nc3ccccc3[nH]2)cc(OC)c1O | – | – | – | – | · | ·
CCOC(=O)C1CCN(CC(O)COc2ccc(C(=O)CC)cc2)CC1 (centres undefined) | – | 94 | – | – | – | –
COc1ccc(C2=NOC(C(=O)NCc3cccs3)C2)cc1OC (centres undefined) | – | – | – | – | · | –
Cc1ccc(NC(=O)CSc2ncn(-c3ccccc3)n2)cc1C | – | 97 | – | – | – | ·
SMILES | p97 inhibitor | Lmaj promast | bCat KO growth | HCT116 PTEN-null | Insulin prom inh | ROMK mod
CC1CC(NC(=O)CCn2c(=O)oc3ccccc32)CC(C)(C)C1 (centres undefined) | – | 99 | – | – | · | ·
CCCSCCCNC(=O)c1cc2c(s1)CS(=O)(=O)C2 | – | – | – | – | – | –
CC(C)C(c1nnnn1C1CCCCC1)N1CCc2ccccc2C1 (centres undefined) | – | 67 | – | – | – | ·
CCOC(=O)c1ccc(NC(=S)NCCc2ccc(F)cc2)cc1 | – | – | · | · | · | –
COc1ccc(O)c(CN2CCN(C/C=C/c3ccccc3)CC2)c1 | – | 85 | – | – | – | –
CCCS(=O)(=O)N1CCN(CCN2C(=O)c3cccc4cccc(c34)C2=O)CC1 | – | – | · | · | · | –
CC1(C)COC(c2cc([N+](=O)[O-])ccc2Cl)=N1 | – | – | – | – | – | –
Cc1cc([N+](=O)[O-])nn1CC(=O)N1c2ccccc2CC1C (centres undefined) | – | – | – | – | – | –
O=C1c2cccc3cccc(c23)C(=O)N1CCN1CCN(C(=S)Nc2ccccc2)CC1 | – | 95 | – | – | – | ·
CCN(CC)C(=O)CN(c1cc2c(cc1OC)oc1ccccc12)S(=O)(=O)c1ccc(C)cc1 | – | 68.7 | – | – | – | –
Cn1cnnc1Sc1nc([N+](=O)[O-])nn1C | – | – | · | · | · | –
[O-][n+]1onc2c1CCc1c-2nn(-c2ccccc2Cl)[n+]1[O-] | – | – | 2.5 | 2.0 | · | –
CC(=O)N(CCCc1ccc(C(C)(C)C)cc1)CCCN(C)C | – | 99 | – | – | · | –
Cc1cc(C)c2c(N=NN3CCOCC3)[nH]nc2n1 | – | – | – | – | · | –
CC(C)CC(NC(N)=O)C(=O)NCCc1ccc(Cl)cc1 (centres undefined) | – | – | · | · | – | –
COC(=O)[C@@]1(Cc2ccc(OC)cc2)[C@H]2c3cc(C(=O)N(C)C)n(CCSCCO)c3C[C@H]2CN1C(=O)c1ccccc1 | – | 64.7 | – | – | – | –
O=C(CSc1ncccn1)NN=C1CCCCCC1 | – | – | – | – | 66.7 | –
O=C(NCc1cccnc1)c1ccccc1CCc1ccccc1 | – | – | · | · | · | –
OC1(c2cccc(C(F)(F)F)c2)CCN(Cc2nc(-c3cnccn3)no2)CC1 | – | 78 | · | · | · | –
COc1ccc(NC(=O)CSc2nnc(Cc3cccs3)n2-c2ccc(C)cc2)cc1 | – | 98 | – | – | – | –
COc1ccc(C2C(C#N)=C(N)OC3=C2C(=O)CC(C)(C)C3)cc1OC (centres undefined) | – | – | · | · | – | –
Cn1c(C(=O)NC2CCCCC2)cc2c(=O)n(C)c3ccccc3c21 | – | – | 3.4 | – | · | ·
CCc1ccc2c(c1)CCCN2C(=O)c1ccccc1C(=O)O | – | 99 | – | – | · | –
O=C(N/C=N/O)C1=NOC(CNc2ncc(C(F)(F)F)cc2Cl)C1 (centres undefined) | – | 99 | – | – | – | –
O=C(Nc1nccs1)c1cc(-c2ccccc2)nc2ccccc12 | – | 90 | – | – | – | –
CCC(=O)c1ccc(OCCn2cnc3ccccc32)cc1 | – | – | · | · | · | –
CC(Oc1cc(F)ccc1[N+](=O)[O-])C(=O)N(C)CC(=O)Nc1ccccc1C(F)(F)F (centres undefined) | – | – | · | · | – | –
CCOC(=O)N1CCC(NC2CCCCCCC2)CC1 | – | 94 | – | – | – | –
O=C(Nc1nc(-c2cccs2)cs1)c1cc2ccccc2oc1=O | – | – | – | – | · | 1.6
O=C(COc1ccc([N+](=O)[O-])cc1)Nc1ccc(C(=O)Nc2ccccc2C(=O)O)cc1 | – | – | · | · | · | –
